Assay results as given in the supplement of paper PMC7156485.
Structures can show the parent of a compound that is named as a salt. ± gives the standard deviation of the averaged measurements.

Experiments:
Settings in all cases: concentration: 10 µM; 24 h
HCC1569 [1] = assay: cell number relative to DMSO (% of DMSO); higher = more cells (less growth inhibition / toxicity)
Procedure, shortened: (§1)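 Compounds were applied at 10 µM for 24 h at 37 °C, in triplicate, to HCC1569 and TDF cells. The cells were then fixed and stained for H1.0, and nuclei were counterstained with DAPI. Nuclear H1.0 intensity or cell number is reported relative to the plate control as a percent, taking the median of replicates. Smoothing for positional effects was applied to HCC1569 values only.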

TDF [2] = assay: as above
Procedure, shortened: as §1

TDF [3] = assay: H1.0 immunofluorescence intensity relative to DMSO (% of DMSO); higher = stronger H1.0 induction, active = 120 or more
Procedure, shortened: as §1

HCC1569 [4] = assay: H1.0 immunofluorescence intensity relative to DMSO (% of DMSO); higher = stronger H1.0 induction, active = 140 or more
Procedure, shortened: as §1
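Wherever H1.0 immunofluorescence intensity relative to DMSO is given: TDF is a line of transformed human dermal fibroblasts of mesenchymal origin.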
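Wherever cell number relative to DMSO is given: TDF denotes transformed human dermal fibroblasts of mesenchymal origin.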

With `CCC1C(=O)OCC1Cc1cncn1C.Cl` (configuration not stated) [Pilocarpine.HCl] the cell number (HCC1569 [1]) was 102 ± 2.4, the cell number (TDF [2]) was 94.48 ± 0.24 and the H1.0 immunofluorescence intensity (TDF [3]) was 97.6 (inactive). For the same compound, the H1.0 immunofluorescence intensity (HCC1569 [4]) was 102 (inactive).

For `CC1CCC2(C(=O)O)CCC3(C)C(=CCC4C5(C)CC(O)C(O)C(C)(CO)C5C(O)CC43C)C2C1C` (configuration not stated) [Madecassic acid], the cell number (HCC1569 [1]) was 105, the cell number (TDF [2]) was 102 and the H1.0 immunofluorescence intensity (TDF [3]) was 91.6 (inactive). The H1.0 immunofluorescence intensity (HCC1569 [4]) was 91.7 (inactive).

With `COc1ccccc1N1CCN(CCCNc2c(C)c(=O)n(C)c(=O)n2C)CC1` [Urapidil, 5-Methyl-] the cell number (HCC1569 [1]) was 105, the cell number (TDF [2]) was 121 and the H1.0 immunofluorescence intensity (TDF [3]) was 96.7 (inactive). For the same compound, the H1.0 immunofluorescence intensity (HCC1569 [4]) was 108 (inactive).

`CC1(C)CCCC(C)(C2CCC3(C)C2C(O)CC2C4(C)CCC(O)C(C)(C)C4CCC23C)O1` (configuration not stated) [Panaxadiol] was tested, and the cell number (HCC1569 [1]) was 105, the cell number (TDF [2]) was 103 and the H1.0 immunofluorescence intensity (TDF [3]) was 91.8 (inactive). The H1.0 immunofluorescence intensity (HCC1569 [4]) was 93.6 (inactive).

For `CN1CCCC1c1cccnc1.Cc1ccc(C(=O)OC(C(=O)O)C(OC(=O)c2ccc(C)cc2)C(=O)O)cc1` (stereo not drawn) [(+)-Nicotine (+)-di-p-toluoyl tartrate], the cell number (HCC1569 [1]) was 102, the cell number (TDF [2]) was 109 and the H1.0 immunofluorescence intensity (TDF [3]) was 88.1 (inactive). The H1.0 immunofluorescence intensity (HCC1569 [4]) was 99.5 (inactive).

With `Nc1c2c(nc3ccccc13)CCCC2` [Tacrine] the cell number (HCC1569 [1]) was 102, the cell number (TDF [2]) was 97.1 and the H1.0 immunofluorescence intensity (TDF [3]) was 95.7 (inactive). For the same compound, the H1.0 immunofluorescence intensity (HCC1569 [4]) was 109 (inactive).

For `CC(N)=NCCCC[C@H](N)C(=O)O.Cl` [L-N6-(1-Iminoethyl)lysine hydrochloride], the cell number (HCC1569 [1]) was 103, the cell number (TDF [2]) was 109 and the H1.0 immunofluorescence intensity (TDF [3]) was 84.8 (inactive). The H1.0 immunofluorescence intensity (HCC1569 [4]) was 91.6 (inactive).

In the case of `Cl.Cl.Cl.Cl.NCCCNCCCCNCCCN` [Spermine tetrahydrochloride], the cell number (HCC1569 [1]) is reported as 102, the cell number (TDF [2]) is reported as 104 and the H1.0 immunofluorescence intensity (TDF [3]) is reported as 92.3 (inactive). For the same compound, the H1.0 immunofluorescence intensity (HCC1569 [4]) was 86.7 (inactive).

With `CC=Cc1ccc(OC)cc1` [Anethole, trans-] the cell number (HCC1569 [1]) was 96.1, the cell number (TDF [2]) was 81.4 and the H1.0 immunofluorescence intensity (TDF [3]) was 107 (inactive). For the same compound, the H1.0 immunofluorescence intensity (HCC1569 [4]) was 105 (inactive).

`C=CC(N)CCC(=O)O` (racemic) was tested, and the cell number (HCC1569 [1]) was 92.9, the cell number (TDF [2]) was 99 and the H1.0 immunofluorescence intensity (TDF [3]) was 97.3 (inactive). The H1.0 immunofluorescence intensity (HCC1569 [4]) was 107 (inactive).

With `Cc1cnc(-c2cnc(NCCNc3ccc(C#N)cn3)nc2-c2ccc(Cl)cc2Cl)[nH]1` the cell number (HCC1569 [1]) was 70.4, the cell number (TDF [2]) was 74.4 and the H1.0 immunofluorescence intensity (TDF [3]) was 114 (inactive). For the same compound, the H1.0 immunofluorescence intensity (HCC1569 [4]) was 112 (inactive).

For `COc1ccc2nc(S(=O)Cc3ncc(C)c(OC)c3C)[nH]c2c1` (configuration not stated) [Omeprazole], the cell number (HCC1569 [1]) was 100, the cell number (TDF [2]) was 102 and the H1.0 immunofluorescence intensity (TDF [3]) was 95.5 (inactive). The H1.0 immunofluorescence intensity (HCC1569 [4]) was 111 (inactive).

For `O=C1Cc2c([nH]c3ccc(Br)cc23)-c2ccccc2N1` [Kenpaulone], the cell number (HCC1569 [1]) was 73.4, the cell number (TDF [2]) was 97.7 and the H1.0 immunofluorescence intensity (TDF [3]) was 89.8 (inactive). For the same compound, the H1.0 immunofluorescence intensity (HCC1569 [4]) was 83.4 (inactive).

With `CC1(C)CC=C(c2cnc3ccccc3c2)c2cc(C(=O)Nc3ccc(C(=O)O)cc3)ccc21` the cell number (HCC1569 [1]) was 99.8, the cell number (TDF [2]) was 99.3 and the H1.0 immunofluorescence intensity (TDF [3]) was 97.3 (inactive). The H1.0 immunofluorescence intensity (HCC1569 [4]) was 96.8 (inactive).

In the case of `O=C(NNC(=O)c1ccc(CNS(=O)(=O)c2ccc(F)c(Cl)c2)cc1)c1ccccc1`, the cell number (HCC1569 [1]) is reported as 103, the cell number (TDF [2]) is reported as 113 and the H1.0 immunofluorescence intensity (TDF [3]) is reported as 95.9 (inactive). For the same compound, the H1.0 immunofluorescence intensity (HCC1569 [4]) was 105 (inactive).

`Cl.O=C(O)C1=CCCNC1` [Guvacine hydrochloride] was tested, and the cell number (HCC1569 [1]) was 97.8, the cell number (TDF [2]) was 99.1 and the H1.0 immunofluorescence intensity (TDF [3]) was 103 (inactive). The H1.0 immunofluorescence intensity (HCC1569 [4]) was 91.1 (inactive).

In the case of `CC(C)(C)NCC(O)COc1nsnc1N1CCOCC1` (stereo not drawn) [S(-)-Timolol maleate], the cell number (HCC1569 [1]) is reported as 97.5, the cell number (TDF [2]) is reported as 104 and the H1.0 immunofluorescence intensity (TDF [3]) is reported as 93 (inactive). The H1.0 immunofluorescence intensity (HCC1569 [4]) was 110 (inactive).

For `CCC=CCC=CCC=CCC=CCC=CCCCC(=O)O` [Eicosapentaenoic acid], the cell number (HCC1569 [1]) was 106 ± 9.9, the cell number (TDF [2]) was 103.8 ± 0.71 and the H1.0 immunofluorescence intensity (TDF [3]) was 103 (inactive). The H1.0 immunofluorescence intensity (HCC1569 [4]) was 99.1 (inactive).

In the case of `COc1cc2ncnc(Nc3ccc(O)c(Br)c3)c2cc1OC` [JAK3 Inhibitor II], the cell number (HCC1569 [1]) is reported as 88.7, the cell number (TDF [2]) is reported as 115 and the H1.0 immunofluorescence intensity (TDF [3]) is reported as 83.8 (inactive). For the same compound, the H1.0 immunofluorescence intensity (HCC1569 [4]) was 127 (inactive).

For `CC[C@H](C)C(=O)O[C@H]1C[C@H](O)C=C2C=C[C@H](C)[C@H](CC[C@@H](O)C[C@@H](O)CC(=O)[O-])[C@H]21.[Na+]`, the cell number (HCC1569 [1]) was 101, the cell number (TDF [2]) was 93.2 and the H1.0 immunofluorescence intensity (TDF [3]) was 95.9 (inactive). For the same compound, the H1.0 immunofluorescence intensity (HCC1569 [4]) was 98.1 (inactive).

With `Cc1nc(C(=O)N2CCC[C@H]2Cc2nnc(-c3ccccc3)o2)c(-c2ccccc2F)s1` the cell number (HCC1569 [1]) was 96.3, the cell number (TDF [2]) was 113 and the H1.0 immunofluorescence intensity (TDF [3]) was 97.5 (inactive). For the same compound, the H1.0 immunofluorescence intensity (HCC1569 [4]) was 95.5 (inactive).

In the case of `O=c1oc2c(O)c(O)cc3c(=O)oc4c(O)c(O)cc1c4c23` [Ellagic acid], the cell number (HCC1569 [1]) is reported as 102, the cell number (TDF [2]) is reported as 106 and the H1.0 immunofluorescence intensity (TDF [3]) is reported as 102 (inactive). The H1.0 immunofluorescence intensity (HCC1569 [4]) was 90.6 (inactive).

With `CCC(=O)OC1(C(=O)CCl)C(C)CC2C3CCC4=CC(=O)C=CC4(C)C3(F)C(O)CC21C` (configuration not stated) [Clobetasol Propionate] the cell number (HCC1569 [1]) was 109, the cell number (TDF [2]) was 114 and the H1.0 immunofluorescence intensity (TDF [3]) was 87.8 (inactive). For the same compound, the H1.0 immunofluorescence intensity (HCC1569 [4]) was 100 (inactive).
